Data from PubChem BioAssay AID1159580 (chemical genetic matrix, 2015).
Values joined by “and” are separate entries in the source; they are usually repeats but may differ in a detail not shown here. Equal entries are not always repeated. In all, about 5,500 compounds went through this assay and about 2,000 (36%) were called active. Another 18% or so got no clear call; they are omitted. Rule as the data show it: active = normalized growth mostly below about 0.91 (no sharp cut-off); inconclusive = no clear call, values can overlap the other calls; inactive = mostly above about 0.92. Some of the results follow.

Experiment: chemical genetic growth profiling, strain panel (AID 1159580);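 also: tested at 20 µM; growth read once vehicle control cultures reached saturation at 30 °C; 1 = growth at the plate median or of vehicle wells; lower values mean less growth of the strain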
Settings: S. cerevisiae deletion strains, growth OD

Measured: normalized growth

O=C1NS(=O)(=O)c2ccccc21
inactive: locus YAL013W, strain DEP1, active compounds read low 1.01 | locus YAL021C, strain ccr4, active compounds read low 0.965 | locus YAL026C, strain drs2, active compounds read low 1.04 | locus YAL030W, strain snc1, active compounds read low 1.02 | locus YBL061C, strain skt5, active compounds read low 1.03 | locus YBR009C, strain hhf1, active compounds read low 1.03 | locus YBR021W, strain FUR4, active compounds read low 1.02 | locus YBR023C, strain chs3, active compounds read low 1.02 | locus YBR171W, strain sec66, active compounds read low 1.03 | locus YBR229C, strain ROT2, active compounds read low 1.01 | locus YBR231C, strain swc5, active compounds read low 1.02 | locus YBR279W, strain paf1, active compounds read low 1.01 | locus YCL011C, strain gbp2, active compounds read low 1.02 | locus YCL016C, strain dcc1, active compounds read low 0.988 | locus YCL029C, strain bik1, active compounds read low 0.994 | locus YCL061C, strain MRC1, active compounds read low 1.02 | locus YCL069W, strain vba3, active compounds read low 1.02 | locus YCR088W, strain abp1, active compounds read low 1.02 | locus YDL005C, strain med2, active compounds read low 1.03 | locus YDL035C, strain GPR1, active compounds read low 0.994 | locus YDL040C, strain nat1, active compounds read low 1.02 | locus YDL074C, strain BRE1, active compounds read low 1.01 | locus YDL101C, strain DUN1, active compounds read low 1.01 | locus YDL134C, strain PPH21, active compounds read low 1 | locus YDL185W, strain tfp1, active compounds read low 0.994 | locus YDL192W, strain arf1, active compounds read low 1 | locus YDR001C, strain nth1, active compounds read low 1.01 | locus YDR069C, strain doa4, active compounds read low 1.04 | locus YDR101C, strain arx1, active compounds read low 0.983 | locus YDR137W, strain rgp1, active compounds read low 1.03 | locus YDR159W, strain sac3, active compounds read low 1.11 | locus YDR162C, strain NBP2, active compounds read low 0.998 | locus YDR195W, strain ref2 0.993 | locus YDR297W, strain sur2, active compounds read low 1.02 | locus YDR318W, strain mcm21, active compounds read low 0.979 | locus YDR334W, strain swr1, active compounds read low 1.02 | locus YDR335W, strain msn5, active compounds read low 1.01 | locus YDR388W, active compounds read low 0.991 | locus YDR392W, strain spt3, active compounds read low 0.957 | locus YDR502C, strain sam2, active compounds read low 0.995 | locus YEL003W, strain gim4, active compounds read low 1.03 | locus YEL037C, strain rad23, active compounds read low 1.01 | locus YEL061C, strain CIN8 (second series), active compounds read low 1.02 | locus YEL061C, strain CIN8, active compounds read low 1.01 | locus YER015W, strain faa2, active compounds read low 1.02 | locus YER016W, strain bim1, active compounds read low 1.02 | locus YER110C, active compounds read low 0.987 | locus YER111C, strain swi4, active compounds read low 1.02 | locus YER155C, strain BEM2 (second series), active compounds read low 1.07 | locus YER155C, strain BEM2, active compounds read low 0.997 | locus YER167W, strain BCK2, active compounds read low 1 | locus YFR010W, strain ubp6, active compounds read low 1.03 | locus YGL078C, strain dbp3, active compounds read low 1 | locus YGL086W, strain mad1, active compounds read low 0.998 | locus YGL167C, strain pmr1, active compounds read low 1.02 | locus YGL173C, strain kem1, active compounds read low 1.06 | locus YGL227W, strain vid30, active compounds read low 1.02 | locus YGL240W, strain doc1, active compounds read low 1.05 | locus YGL248W, strain PDE1, active compounds read low 1.03 | locus YGL253W, strain hxk2, active compounds read low 1.05 | locus YGR078C, strain PAC10, active compounds read low 1.05 | locus YGR135W, strain pre9, active compounds read low 0.984 | locus YGR252W, strain gcn5, active compounds read low 0.976 | locus YHR013C, strain ard1, active compounds read low 1.02 | locus YHR027C, strain rpn1, active compounds read low 1.05 | locus YHR030C, strain SLT2, active compounds read low 1 and 0.989 | locus YHR079C, strain IRE1 (second series), active compounds read low 0.984 | locus YHR079C, strain IRE1, active compounds read low 0.984 | locus YHR094C, strain hxt1, active compounds read low 0.988 | locus YHR129C, strain ARP1, active compounds read low 1.02 | locus YHR142W, strain chs7, active compounds read low 1.03 | locus YHR200W, strain rpn10, active compounds read low 0.991 | locus YIL066C, strain RNR3, active compounds read low 1.02 | locus YIL073C, strain SPO22, active compounds read low 0.958 | locus YIL125W, strain kgd1, active compounds read low 0.989 | locus YIR030C, strain dcg1, active compounds read low 0.998 | locus YJL092W, strain hpr5, active compounds read low 1.02 | locus YJL095W, strain BCK1 (second series), active compounds read low 1.02 | locus YJL095W, strain BCK1, active compounds read low 1.04 and 0.999 | locus YJL115W, strain asf1, active compounds read low 1.02 | locus YJL129C, strain trk1, active compounds read low 1.04 | locus YJL134W, strain LCB3, active compounds read low 0.999 | locus YJL154C, strain vps35, active compounds read low 1.02 | locus YJL164C, strain tpk1, active compounds read low 0.993 | locus YJL166W, strain qcr8, active compounds read low 1.04 | locus YJL168C, strain set2, active compounds read low 0.984 | locus YJL187C, strain SWE1 (second series), active compounds read low 1.03 | locus YJR043C, strain POL32, active compounds read low 0.977
